From PubChem BioAssay (NCATS)
Records with an inconclusive call do not appear. A call without a number means that no potency is given here. The source made the active and inactive calls. Calls follow the shape of the dose curve; as a rule, active = well fitted activation curve with a large enough effect in the signal ratio; inconclusive = small, poorly fitted or top-dose-only effect, or effect the other way, or a change in a side signal; inactive = flat fitted curve, though single readings scatter; the % refers to the signal ratio.

assay: qHTS assay for small molecule agonists of the antioxidant response element (ARE) signaling pathway (AID 651741); settings: HepG2 ARE-bla reporter, beta-lactamase FRET ratio, 16 h; series mostly up to 96 µM
Source text: National Center for Advancing Translational Sciences [NCATS]
NIH Chemical Genomics Center [NCGC]
U.S. Environmental Protection Agency [EPA]
National Institutes of Environmental Health Sciences [NIEHS]
National Toxicology Program [NTP]
Oxidative stress has been implicated in the pathogenesis of a variety of diseases ranging from cancer to neurodegeneration. The antioxidant response element (ARE) signaling pathway plays an important role in the amelioration of oxidative stress. The CellSensor ARE-bla HepG2 cell line (Invitrogen) can be used for analyzing the Nrf2/antioxidant response signaling pathway. Nrf2 (NF-E2-related factor 2) and Nrf1 are transcription factors that bind to AREs and activate these genes. The CellSensor ARE-bla Hep G2 cell line contains a beta-lactamase reporter gene under control of the Antioxidant Response Element (ARE) stably integrated into HepG2 cells. The activation of the report gene under culture conditions can be detected by fluorescence intensity. This cell line can be used to screen chemicals in a 1536-well plate format and to identify agonists that induce oxidative stress.
The ARE-bla cells were dispensed at 2,000 cells/5 ul/well in 1536-well black wall/clear bottom plates using a Multidrop dispenser. After the assay plates were incubated at a 37 C/5% CO2 incubator for 5 hours, 23 nL of compounds dissolved in DMSO, positive controls or DMSO only was transferred to the assay plate by a pin tool. The plates were incubated at 37 C for 16 hours. After 1 uL of LiveBLAzer B/G FRET substrate was added using a Flying Reagent Dispenser, the plates were incubated at room temperature for 2 hours, and fluorescence intensity was measured by an Envision plate reader.
Potency is read from the fitted curve at half-maximal effect.

Row | Compound | Potency
1 | COC(OC)(C(=O)c1ccccc1)c1ccccc1 | inactive
2 | CCC/C(=N\OCC)C1=C(O)CC(O)(CC(C)S(=O)(=O)CC)CC1=O (stereo not given) | 54.5 µM (active)
3 | CC(C)=CCC[C@@H](C)[C@H]1CC[C@@]2(C)C3=C(CC[C@]12C)[C@@]1(C)CC[C@H](O)C(C)(C)[C@@H]1CC3 | inactive
4 | CCCCCc1ccc(N)cc1 | inactive
5 | CN(C)CCOCCN(C)C | inactive
6 | CC(C)=CCC/C(C)=C\CO | inactive
7 | Cc1ccc(S(=O)(=O)N=C=O)cc1 | inactive
8 | O=c1[nH]c(=O)c2[nH]cnc2[nH]1 | inactive
9 | CC1(C)CC(N)CC(C)(CN)C1 (stereo not given) | inactive
10 | CC(COCC(C)OC(=O)c1ccccc1)OC(=O)c1ccccc1 (stereo not given) | inactive
11 | NCCCCCCCCCCC(=O)O | inactive
12 | CCCCC(CC)COC(=O)/C=C\C(=O)OCC(CC)CCCC (stereo not given) | 30.6 µM (active)
13 | CCCCOCCOCCOC(C)=O | inactive
14 | COC(=O)C1CCC(C(=O)OC)CC1 (stereo not given) | inactive
15 | CCCCCCCC1CCC(=O)O1 (stereo not given) | inactive
16 | Nc1cc(Cl)c(O)c(Cl)c1 | 12.2 µM (active)
17 | Cc1cc(C)c(N)c(Cl)c1 | inactive
18 | CCCCCCCCCCCCO | inactive
19 | C=C[Si](OCCOC)(OCCOC)OCCOC | inactive
20 | CCCCCCC(C)(C)S | inactive

Row | Compound | Potency
21 | C=C(C)C(=O)OCCOCCOCCOC(=O)C(=C)C | inactive
22 | OCC(CO)(CO)COCC(CO)(CO)CO | inactive
23 | Cl[Si](Cl)(Cl)c1ccccc1 | inactive
24 | C=CC(=O)NC(C)(C)CS(=O)(=O)O | inactive
25 | C[C@]12CCC(=O)C=C1CC[C@@H]1[C@@H]2[C@@H](O)C[C@]2(C=O)[C@@H](C(=O)CO)CC[C@@H]12 | inactive
26 | C[Si]1(C)O[Si](C)(C)O[Si](C)(C)O[Si](C)(C)O1 | inactive
27 | C[Si]1(C)N[Si](C)(C)N[Si](C)(C)N1 | inactive
28 | O=C1CCCC/C=C/CCCCCCCCCO1 | inactive
29 | CC(=O)CC(=O)Nc1ccc(C)cc1C | inactive
30 | COC(=O)c1ccccc1C(=O)O | inactive
31 | CCc1cccc(C)c1N(C(=O)CS(=O)(=O)O)[C@@H](C)COC | inactive
32 | CCC(=O)OCCc1ccccc1 | inactive
33 | CCCCCCCCCCCCCCCO | inactive
34 | CCCCCCCCCCCCN | inactive
35 | C=CCOC(=O)CC(C)C | inactive
36 | Brc1ccc(Oc2ccc(Br)cc2)cc1 | inactive
37 | CCCCCCCC(=O)Oc1c(Br)cc(C#N)cc1Br | 61.1 µM (active)
38 | CCCCCCCCCC(C)=O | inactive
39 | C=CC(=O)OCC[N+](C)(C)C | inactive
40 | CS/C(=N\O)C(=O)N(C)C | inactive
